Measurements reported in ChEMBL document CHEMBL4513146, “CO-ADD screening of Karazin Kharkiv National University (Ukraine) compounds”.
Potency and affinity values are given separately.

Tests used:
Klebsiella pneumoniae = details: Concentration 32 ug.mL-1;; ASSAY_TEST Inhibition of Bacterial Growth; detection method Absorption (OD600); MEDIA CAMHB; plate type 384well; NBS; CORNING #3640; time 18 hr
Candida albicans = details: Concentration 32 ug.mL-1; ASSAY_TEST Inhibition of Fungal Growth; detection method Absorption (OD530)
Cryptococcus neoformans = details: Concentration 32 ug.mL-1; ASSAY_TEST Inhibition of Fungal Growth; detection method Resazurin; Absorption (OD600-OD570); plate type 384well; NBS; CORNING #3640

SMILES | Inhibition (Klebsiella pneumoniae) [%] | Inhibition (Candida albicans) [%] | Inhibition (Cryptococcus neoformans) [%]
O=C(Cn1nc2c(N3CCOCC3)nccn2c1=O)Nc1ccc(Cl)cc1F | 19.61 | 2.13 | -2.72
O=C(CSc1nnc2c(=O)n(-c3ccccc3)ccn12)Nc1cccc(F)c1 | 2 | 7.33 | -21.7
COc1ccccc1Cn1c(=O)c2sccc2n2c(=O)n(Cc3ccc(Br)cc3)nc12 | 3.07 | -0.38 | -8.06
CCOc1ccc(NC(=O)Cn2nc3c(SCc4ccc(Cl)cc4)nccn3c2=O)cc1 | 5.7 | 17.72 | -25.81
O=C(Cn1nc2c(SC3CCCCC3)nccn2c1=O)Nc1ccc(Br)cc1 | 6.54 | 6.38 | -23.31
COc1ccc(CCn2c(=O)c3sccc3n3c(=O)n(CC(=O)c4ccccc4)nc23)cc1OC | 16.06 | 0.73 | -38.41
Cc1cc(C)cc(N(Cc2ccc(Cl)cc2)S(=O)(=O)c2cccn3c(C)nnc23)c1 | 4.19 | 0.27 | -8.23
Cc1ccc(NC(=O)CSc2nnc3c(=O)n(-c4ccc(C)c(C)c4)ccn23)c(Cl)c1 | 12.06 | 0.25 | -10.04
CSc1ccc(CNC(=O)Cn2nc3c(Oc4cccc(C)c4C)nccn3c2=O)cc1 | 12.69 | 0.27 | -6.54
COc1ccc(N(Cc2cccc(C)c2)S(=O)(=O)c2ccc3nnc(C)n3c2)cc1 | 7.11 | 0.04 | -1.35
O=C(Cn1nc2c3cc(-c4ccc(F)cc4)nn3ccn2c1=O)Nc1ccc2c(c1)OCCO2 | 11.81 | 2.29 | -25.22
Cc1ccccc1CN(c1ccc(Cl)cc1)S(=O)(=O)c1cccn2c(C)nnc12 | 11.42 | 2.31 | -9.98
